Source: PubChem BioAssay
The list is not random: actives were taken first. Their share in the collection is about 1.1%.
LRH-1 inv ag – NR5A2 inverse agonism in reporter assay; HEK293T StAR-luciferase reporter, LRH-1 transfected, 24 h; AID 602396; inhibition, % at 3.6 µM; O00482; 360,000 compounds, 0.13% hits;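 active means inhibition above the mean inhibition of all tested compounds plus 3 SD, cut at about 73% in these data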
NCOA2 inhibitor – human SRC2 (NCOA2) inhibition; Q15596; HEK293 GAL4-SRC2 luciferase reporter, luminescence; inhibition, % at 9 µM; 370,000 compounds, 0.17% hits; AID 651957;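 active means inhibition above the mean inhibition of all tested compounds plus 3 SD, set per campaign, cut at about 52% in these data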
GalR3 antagonist – antagonists of human GalR3; O60755; HEK293 GalR3-CNG cAMP membrane potential fluorescence; galR3 body fused to GalR1 C-terminus; inhibition, % at 3 µM; 360,000 compounds, 0.44% hits; AID 651719;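 active means inhibition above the screen-wide average plus 3 SD, cut at about 13% in these data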;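 further: forskolin and galanin both at EC90 stimulate the cells; cAMP rise reported by CNG channel membrane potential dye signal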
NR2F2 inh – inhibitors of human COUP-TFII (NR2F2). inhibition, % at 8.6 µM. AID 686940. HEK293T NGFI-A luciferase reporter, luminescence. 370,000 compounds, 0.7% hits;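 active means inhibition above a per-plate cutoff, mean inhibition of test wells between control levels plus 3 SD, cut at about 38% in these data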;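 further: cells cotransfected with COUP-TFII expression vector driving the NGFI-A reporter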
NCOA1 inh – inhibits human SRC1 coactivator; inhibition, % at 3.6 µM; 360,000 compounds, 0.12% hits; Q15788; HEK293 GAL4-SRC1 luciferase reporter, luminescence;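 active means inhibition above the campaign mean plus 3 SD, with each screening campaign given its own cutoff, cut at about 60% in these data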
Target sequence (Q15788 whole entry, looked up, the tested form may be a part): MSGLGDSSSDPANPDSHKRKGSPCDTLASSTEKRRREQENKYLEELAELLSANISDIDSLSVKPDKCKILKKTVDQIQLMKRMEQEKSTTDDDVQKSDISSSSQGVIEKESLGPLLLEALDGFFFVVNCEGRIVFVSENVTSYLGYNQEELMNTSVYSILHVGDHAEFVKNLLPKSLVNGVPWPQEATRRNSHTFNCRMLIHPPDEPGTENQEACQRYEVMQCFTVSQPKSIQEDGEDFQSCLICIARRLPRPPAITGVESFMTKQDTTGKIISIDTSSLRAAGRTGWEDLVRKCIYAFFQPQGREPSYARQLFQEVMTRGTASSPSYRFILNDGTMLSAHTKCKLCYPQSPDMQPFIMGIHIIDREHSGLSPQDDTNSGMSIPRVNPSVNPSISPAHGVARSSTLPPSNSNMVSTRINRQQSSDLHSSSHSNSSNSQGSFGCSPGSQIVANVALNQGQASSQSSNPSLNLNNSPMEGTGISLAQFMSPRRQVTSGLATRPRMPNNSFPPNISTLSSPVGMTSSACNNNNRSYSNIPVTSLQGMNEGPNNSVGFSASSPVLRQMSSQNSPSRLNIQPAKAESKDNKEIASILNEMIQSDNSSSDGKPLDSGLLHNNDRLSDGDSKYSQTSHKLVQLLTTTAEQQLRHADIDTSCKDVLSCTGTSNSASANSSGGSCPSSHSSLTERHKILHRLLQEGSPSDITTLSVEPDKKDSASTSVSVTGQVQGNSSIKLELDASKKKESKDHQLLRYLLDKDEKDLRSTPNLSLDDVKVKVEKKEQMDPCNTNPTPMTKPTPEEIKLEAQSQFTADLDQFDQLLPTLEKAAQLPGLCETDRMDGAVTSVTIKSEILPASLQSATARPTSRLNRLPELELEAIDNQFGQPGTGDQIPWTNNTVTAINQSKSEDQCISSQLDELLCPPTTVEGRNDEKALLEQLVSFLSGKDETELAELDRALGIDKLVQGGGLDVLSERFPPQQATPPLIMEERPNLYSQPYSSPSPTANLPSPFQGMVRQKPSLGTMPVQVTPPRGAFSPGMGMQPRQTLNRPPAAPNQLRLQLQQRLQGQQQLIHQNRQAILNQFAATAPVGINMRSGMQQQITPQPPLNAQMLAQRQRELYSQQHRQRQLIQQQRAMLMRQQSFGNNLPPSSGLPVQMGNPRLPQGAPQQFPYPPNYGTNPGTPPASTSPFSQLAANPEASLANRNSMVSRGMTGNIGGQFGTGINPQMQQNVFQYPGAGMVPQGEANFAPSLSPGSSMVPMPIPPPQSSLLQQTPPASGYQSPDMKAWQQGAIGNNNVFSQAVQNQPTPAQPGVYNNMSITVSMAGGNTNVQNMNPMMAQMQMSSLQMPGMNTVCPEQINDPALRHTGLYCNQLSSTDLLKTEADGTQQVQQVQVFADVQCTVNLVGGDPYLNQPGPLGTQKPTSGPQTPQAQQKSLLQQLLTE
NCOA3 inh – inhibitors of human steroid receptor coactivator 3 (SRC3) | HEK293 GAL4-SRC3 luciferase reporter, luminescence | inhibition, % at 3.6 µM | 360,000 compounds, 0.17% hits;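 active means inhibition above a per-campaign cutoff, the mean of all compounds plus 3 SD, cut at about 60% in these data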;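 further: higher means less SRC3-driven luciferase light from the GAL4 reporter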
GalR3 antag conf – confirmation of human galanin receptor 3 antagonists. shares compounds with GalR3 antagonist. HEK293 GalR3 CNG cAMP biosensor, membrane potential fluorescence; galR3 fused to GalR1 carboxy tail; challenged with forskolin and galanin at EC90. inhibition, % at 3 µM. 1,600 compounds, 59% hits;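 active means inhibition above the primary screen's cutoff, the mean inhibition of all screened compounds plus 3 SD, cut at about 13% in these data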
HEK-CNG parental – parental cell agonism counter-screen for GalR3 antagonists; HEK293-CNG parental cells, cAMP membrane potential fluorescence; normalised: DMSO wells 0%, forskolin wells 100%; 1,600 compounds, 10% hits; activation, % at 3 µM; shares compounds with GalR3 antagonist; in the data active means activation above about 1.3%
Numbers stand for hits; n = inactive; x = no result given.

SMILES	LRH-1 inv ag	NCOA2 inhibitor	GalR3 antagonist	NR2F2 inh	NCOA1 inh	NCOA3 inh	GalR3 antag conf	HEK-CNG parental
COc1ccccc1NS(=O)(=O)c1cccc(C(=O)NC2CCN(Cc3ccccc3)CC2)c1	n	x	x	x	n	n	x	x
Cc1onc(-c2ccccc2Cl)c1C(=O)NNC(=O)c1cccc(F)c1	n	n	13	n	n	n	15	n
Cc1ccc(C(=O)N2CCCC(CCC(=O)N3CCN(c4ccccn4)CC3)C2)cn1 (stereo not drawn)	n	n	13	n	n	n	n	n
C[C@H](CO)N1C[C@H](C)[C@H](CN(C)Cc2cccc(O)c2)OCc2ccccc2-c2c(n(C)c3ccccc23)C1=O	n	n	n	n	n	n	x	x
Cc1ccc(-c2nn(C)c(=O)c3ccccc23)cc1CN1CCCCC1	n	n	n	n	n	n	x	x
CC(=O)c1cn(CC(=O)Nc2c(C)cccc2C)c2ccccc12	n	n	n	n	n	n	x	x
CCOC(=O)CC[C@@]1(C(=O)OCC)C[C@@H](CC(=O)NCc2cccs2)C(=O)N2CCCC=C21	x	n	x	n	x	x	x	x
Cc1ccc(C)c(NC(=O)CSc2nc(C)cc(=O)[nH]2)c1	x	n	x	n	x	x	x	x
CCCCc1ccc(NC(=O)CSC2=NN3CCCC(=O)N=C3S2)cc1	n	n	n	n	n	n	x	x
CC(=O)CC[C@H]1CC[C@]2(CCCN(S(=O)(=O)c3ccccc3)C2)O1	x	n	x	n	x	x	x	x
O=C(Nc1ccc(Br)c2ccccc12)c1ccc2ccccc2c1O	n	n	78	n	n	n	90	n
O=C(CNS(=O)(=O)c1cccs1)N1CCN(c2ncccn2)CC1	x	n	x	n	x	x	x	x
COc1cc(CCC(C)=O)ccc1OC(=O)c1c(-c2c(F)cccc2Cl)noc1C	x	n	n	n	x	x	x	x
c1ccc(Cn2ccc3ccc(-c4ccc5ccn(Cc6cccc(Oc7ccccc7)c6)c5c4)cc32)cc1	x	n	x	n	x	x	x	x
O=C(NCC(F)(F)F)c1ccc2sc([C@@H]3O[C@H](CO)[C@H](O)[C@H](O)[C@H]3O)nc2c1	n	n	40	n	n	n	n	n
COc1ccc(N/C(N)=N/c2nc(C)cc(C)n2)cc1	n	n	n	n	n	n	x	x
Cc1cc(Br)ccc1OCC(=O)NNC(=O)c1ccc(NC(=O)C2CC2)cc1	n	n	50	n	n	n	36	n
CC(=O)NC(Cc1c[nH]c2ccccc12)C(=O)OCC(=O)Nc1ccc2c(c1)OCO2 (stereo not drawn)	n	n	15	n	n	n	n	n
COc1cccc(OC)c1NC(=O)Cc1nn(C)c(=O)c2ccccc12	n	n	n	n	n	n	x	x
O=C(Nc1ccc(S(=O)(=O)N2CCCC2)cc1)c1cccs1	n	n	n	n	n	n	x	x
CCOC(=O)/C(C#N)=C/c1cn(CCC(=O)O)nc1-c1ccc(OC)cc1	n	n	14	n	n	n	n	n
COc1c(O)cc2c(c1O)C1OC(CO)C(O)C(O)C1OC2=O (stereo not drawn)	n	n	x	n	n	n	x	x
COCCCn1c(-c2ccc(OC)cc2)nc2c1c(=O)[nH]c(=O)n2Cc1ccccc1	n	n	14	n	n	n	n	n
CSc1ccccc1NC(=O)COc1ccc(Cl)cc1Cl	n	n	n	n	n	n	x	x
COc1ccc(CC2(CO)CCN(Cc3ccc(OC(F)(F)F)cc3)CC2)cc1	n	n	17	n	n	n	n	1.8
SMILES	LRH-1 inv ag	NCOA2 inhibitor	GalR3 antagonist	NR2F2 inh	NCOA1 inh	NCOA3 inh	GalR3 antag conf	HEK-CNG parental
O=C(NCc1cccc(C(F)(F)F)c1)c1ccc2sc([C@@H]3O[C@H](CO)[C@@H](O)[C@H]3O)nc2c1	n	n	n	n	n	n	x	x
Nc1ccn([C@@H]2O[C@H](C(=O)N3CCN(C(=O)C(F)(F)F)CC3)[C@@H](O)[C@H]2O)c(=O)n1	x	n	n	n	x	x	x	x
COC(=O)CNC(=O)COC(=O)/C=C/c1cccs1	n	n	n	n	n	n	x	x
Clc1ccc(Nc2ncnc3ccc(Br)cc23)cc1	n	n	n	n	n	n	x	x
Clc1ccc(OCCSCc2nc3ccccc3[nH]2)cc1	n	n	n	n	n	n	x	x
O=C1CCC[C@H]2C[C@H](NCc3ccc(Cl)c(C(F)(F)F)c3)CC[C@]23CCCN13	x	x	x	n	x	x	x	x
CC(=O)Nc1cccc(C(=O)/C=C/c2ccc(Br)cc2)c1	n	n	15	n	n	n	30	n
Cc1ccc(O)c(N=Cc2cc(Cc3ccccc3)cc([N+](=O)[O-])c2O)c1	n	n	13	n	n	n	n	n
Cc1ccc(NC(=O)c2cc(S(=O)(=O)N3CCOCC3)cs2)cc1	n	n	n	n	n	n	x	x
CN(C)C(=O)c1ccc(NC(=O)CC2SC(N3CCCC3)=NC2=O)cc1 (stereo not drawn)	n	n	n	n	n	n	x	x
CCN(CC)c1ccc(/C=N/NC(=S)NCc2ccccc2)c(O)c1	n	n	13	n	n	n	25	n
CCN(CC)C1=CC(=[N+]2CCCC2)CC(C)(C)C1	n	n	n	n	n	n	x	x
C[C@H](CO)N1C[C@H](C)[C@@H](CN(C)C(=O)Nc2ccc(C(C)(C)C)cc2)OCc2cn(nn2)CCCC1=O	x	n	n	n	x	x	x	x
CCn1nnnc1SCC(=O)Nc1ccc(F)cc1	n	n	14	n	n	n	71	n
CCN1/C(=C/C(C)=O)Sc2ccc(OC)cc21	n	n	n	n	n	n	x	x
CCC(=O)Nc1cccc(-c2cn3cccc(C)c3n2)c1	n	n	13	n	n	n	n	n
O=c1c(Cl)c(NCCCO)cnn1-c1nc2ccccc2[nH]1	n	n	15	n	n	n	n	n
O=C(/C=C(\Nc1ccc(Br)c(F)c1)c1ccccc1)c1ccccc1	x	n	n	n	x	x	x	x
CC(=O)c1ccc(OCc2cc(C(=O)N3CCC(c4ccncc4)CC3)no2)cc1	n	n	n	n	n	n	x	x
CCOC(=O)c1c(C)[nH]c(C(=O)COC(=O)[C@H](C)NC(=O)c2ccccc2Cl)c1C	n	n	18	n	n	n	14	n
Cc1c(C)n(CCc2ccccc2)c2ncnc(NCCO)c12	n	n	n	n	n	n	x	x
NS(=O)(=O)c1ccc(Oc2ccc(S(N)(=O)=O)cc2)cc1	n	n	n	n	n	n	x	x
O=C(Nc1nc(-c2ccc3c(c2)OCCO3)cs1)c1ccc(S(=O)(=O)N2CCCCC2)cc1	n	n	20	n	n	n	15	n
